# Compounds with a hit are over-represented: about 2.3% of the library has one in this group of screens.
# M1 PAM = potentiates human M1 receptor response to acetylcholine; P11229; activation, % at 3 µM; CHO-K1 hM1, Fluo-8 calcium fluorescence, ACh EC20; 0% = ACh EC20, 100% = maximal ACh; actives 0.088% (n = 360,000); in the data active = activation above about 19%, passing the limit was not always enough
# Target sequence (P11229 whole entry, looked up): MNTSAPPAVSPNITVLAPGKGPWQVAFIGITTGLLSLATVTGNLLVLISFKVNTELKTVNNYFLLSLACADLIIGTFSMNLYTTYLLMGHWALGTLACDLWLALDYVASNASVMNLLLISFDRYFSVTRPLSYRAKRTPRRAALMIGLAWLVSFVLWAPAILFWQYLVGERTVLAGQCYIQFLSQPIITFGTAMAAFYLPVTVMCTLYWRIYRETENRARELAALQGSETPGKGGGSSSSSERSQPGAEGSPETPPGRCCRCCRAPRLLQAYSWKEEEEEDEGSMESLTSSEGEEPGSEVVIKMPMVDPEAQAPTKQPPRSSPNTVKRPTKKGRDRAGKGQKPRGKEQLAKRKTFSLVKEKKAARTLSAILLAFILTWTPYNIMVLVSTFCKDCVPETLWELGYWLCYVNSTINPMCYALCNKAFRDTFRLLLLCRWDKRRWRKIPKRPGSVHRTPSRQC
# CHO-K1 Ca ag = counter-screen for M1 agonists: effect in parental CHO-K1 cells | actives 0.48% (n = 360,000) | activation, % at 3 µM | Fluo-8 calcium fluorescence; scaled to maximal ATP response, vehicle zero; in the data active = activation above about 15%;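 also: untransfected CHO-K1 host cells lacking M1 receptor as counterscreen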
# CHRM1 agonist = human M1 muscarinic receptor agonism. P11229. CHO-K1 hM1, Fluo-8 calcium fluorescence, agonist mode; 0% DMSO, 100% acetylcholine EC100. activation, % at 3 µM. actives 0.33% (n = 360,000). AID 588814;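 active = activation above the run's mean compound activation plus 3 SD, cut at about 16% in these data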;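 also: peak over basal fluorescence ratio within a 140 s kinetic read after compound addition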
# CHRM1 antagonist = human CHRM1 antagonism; P11229; inhibition, % at 3 µM; AID 588852; CHO-K1 hM1, Fluo-8 calcium fluorescence, ACh EC80 antagonist; actives 1.3% (n = 360,000);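 active = percent inhibition above its own plate's cutoff, namely the mean of that plate's compound wells plus 3 SD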;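 also: peak over basal fluorescence ratio during 140 s after agonist addition; 0% = ACh EC80 plus DMSO and 100% = DMSO alone without agonist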
# CHO-K1 Ca antag = M1 antagonist counterscreen hit in parental CHO-K1 cells; ATP-induced calcium, Fluo-8 fluorescence; inhibition, % at 3 µM; actives 0.6% (n = 360,000); AID 602250;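 active = inhibition above a per-plate cutoff, the plate's mean sample inhibition plus 3 SD, cut at about 24% in these data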;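 also: 0% = DMSO plus EC80 ATP and 100% = DMSO alone without ATP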
# M1 PAM parental = counter-screen for M1 PAMs: effect in parental CHO-K1 cells; activation, % at 3 µM; actives 0.02% (n = 360,000); ATP EC20, Fluo-8 calcium fluorescence; 0% at ATP EC20, 100% at ATP max;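 active = activation above the run cutoff, the mean activation of all test compounds plus 3 SD, cut at about 40% in these data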;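 also: peak over basal fluorescence ratio in a 140 s read after ATP addition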
# * hit, by the source's call.
SMILES,M1 PAM,CHO-K1 Ca ag,CHRM1 agonist,CHRM1 antagonist,CHO-K1 Ca antag,M1 PAM parental
CCOC(=O)C1(C)CCCN(C(=O)c2ccc(OC)c(OC)c2)C1 (stereo not given),4,1,0,-6,1,11
O=C1CNC(c2ccccc2)C(c2ccccc2)N1 (stereo not given),10,0,-1,-14,-8,11
COc1ccc(NC(=O)CSc2ccccn2)cc1OC,7,0,0,-5,-3,16
CN(C)c1ccc(-c2csc(C(C)(O)c3ccc(F)c(F)c3)n2)cc1 (stereo not given),-13,1,-5,25*,9,-7
COc1ccc(CCNc2ccc(C(CC(N)=O)NC(=O)c3cc(OC)ccc3OC)cc2[N+](=O)[O-])cc1 (stereo not given),-1,1,-4,6,-8,12
CCN(CC(=O)Nc1ccc(NC(C)=O)cc1)C(=O)c1c(C)nn(-c2ccc(F)cc2)c1Cl,-12,4,-3,30,-7,-10
Cc1cccc(/C=N/NC(=O)c2ccc(Br)cc2)c1,5,17*,-7,3,7,15
O=C1CCCN2N=C(SCC(=O)Nc3cccc(C(F)(F)F)c3)SC2=N1,-12,15,-3,27*,26*,-11
CCOC(=O)C(C(=O)OCC)c1cc(Br)c2noc3c2c1C(=O)c1ccccc1-3,2,8,8,35*,23,12
O=C(CN1C(=O)c2ccccc2S1(=O)=O)NCc1ccc(F)cc1,7,1,4,-11,63*,1
COc1ccc(CCNC(=O)C2CCC(=O)N(CCc3ccc(OC)cc3)C2)cc1 (stereo not given),-6,1,-2,21,5,-11
CCSc1nnc(NC(=O)CCNS(=O)(=O)c2ccccc2F)s1,5,1,0,-4,-6,-3
Cc1c(C(=O)NCc2ccccc2)oc2ccc(S(=O)(=O)N3CCC4(CC3)OCCO4)cc12,0,5,-1,9,7,8
CC(CN1CCCCC1)OC(=O)C1c2ccccc2Oc2ccccc21 (stereo not given),-21,0,-4,87*,-4,5
CC(=O)C1=CCC(c2ccc(Br)cc2)N(S(=O)(=O)c2ccc(C)cc2)C1 (stereo not given),-24,4,-9,37*,13,11
O=[N+]([O-])c1ccc(OCC(O)CN(C2CCCCC2)C2CCCCC2)cc1 (stereo not given),8,-1,-14,-8,-4,12
CNC(=O)c1cc2c(-c3ccccc3)nn(C)c2s1,2,6,1,4,3,-7
CN(C)CCCNS(=O)(=O)c1ccc(NC2CCCCCC2)c([N+](=O)[O-])c1,-11,14,-11,14,17,-4
CCCN1CCN(C(=O)c2ccc3[nH]c(C)c(C)c3c2)CC1,-12,0,-8,20,3,-10
COCCOC1CCN(C(=O)c2cc(COc3ccc(-n4cncn4)cc3)on2)CC1,3,1,-1,-4,-1,-3
O=C(CCCOC(=O)c1cccnc1Cl)c1ccc(Br)cc1,4,5,-4,3,-22,22
CCC[N+]1(CC#CC(O)(c2ccccc2)C2CCCCC2)CCCCC1 (stereo not given),-28,0,-7,99*,1,-4
CC1CCN(CCOc2cccc(Br)c2)CC1,-5,2,-9,9,-6,24
CC1=NOC(=O)/C1=C\c1ccc(-c2ccc(Br)cc2)o1,-1,7,5,34*,11,8
O=c1c(C(c2ccc(O)cc2)c2c(O)nc3n(c2=O)CCS3)c(O)nc2n1CCS2,15,0,1,-9,24*,-8
Cc1c(Cl)cccc1NC(=S)NCCC(c1ccccc1)c1ccccc1,2,1,-5,-7,24*,-5
CC(NC(=O)c1ccc(Cl)cc1Cl)C(c1ccccc1)N1CCOCC1 (stereo not given),11,1,-13,-11,9,16
